The list is not random: actives were taken first. Their share in the collection is about 2.4%.
CHRM1 PAM: human CHRM1 positive allosteric modulation; AID 588819; CHO-K1 hM1, Fluo-8 calcium fluorescence, ACh EC20; 0% = ACh EC20, 100% = maximal ACh; activation, % at 3 µM; actives 0.088% (n = 360,000); in the data active = activation above about 19%, passing the limit was not always enough
Target sequence (P11229 whole entry, looked up): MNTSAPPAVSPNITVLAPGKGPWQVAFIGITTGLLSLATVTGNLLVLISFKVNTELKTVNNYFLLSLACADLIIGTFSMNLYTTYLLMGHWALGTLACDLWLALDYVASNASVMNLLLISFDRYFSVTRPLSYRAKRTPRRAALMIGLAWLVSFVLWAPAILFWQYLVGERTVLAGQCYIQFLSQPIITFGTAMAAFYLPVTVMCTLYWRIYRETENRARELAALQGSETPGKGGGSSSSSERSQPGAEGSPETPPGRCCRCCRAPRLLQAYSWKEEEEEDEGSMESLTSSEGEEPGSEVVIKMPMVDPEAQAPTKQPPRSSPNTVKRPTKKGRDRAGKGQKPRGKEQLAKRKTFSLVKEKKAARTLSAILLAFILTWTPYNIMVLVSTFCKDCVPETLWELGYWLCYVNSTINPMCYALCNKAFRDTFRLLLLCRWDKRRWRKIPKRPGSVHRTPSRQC
CHO-K1 Ca ag: M1 agonist counterscreen hit in parental CHO-K1 cells; Fluo-8 calcium fluorescence; scaled to maximal ATP response, vehicle zero; activation, % at 3 µM; actives 0.48% (n = 360,000); AID 602248; in the data active = activation above about 15%;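 note: untransfected CHO-K1 host cells lacking M1 receptor as counterscreen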
CHO-K1 Ca PAM: M1 PAM counterscreen hit in parental CHO-K1 cells; ATP EC20, Fluo-8 calcium fluorescence; 0% at ATP EC20, 100% at ATP max; activation, % at 3 µM; actives 0.02% (n = 360,000); AID 602247;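 active = activation above the run cutoff, the mean activation of all test compounds plus 3 SD, cut at about 40% in these data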;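 note: peak over basal fluorescence ratio in a 140 s read after ATP addition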
CHO-K1 Ca antag: counter-screen for M1 antagonists: effect in parental CHO-K1 cells | inhibition, % at 3 µM | actives 0.6% (n = 360,000) | ATP-induced calcium, Fluo-8 fluorescence;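 active = inhibition above a per-plate cutoff, the plate's mean sample inhibition plus 3 SD, cut at about 24% in these data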;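 note: 0% = DMSO plus EC80 ATP and 100% = DMSO alone without ATP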
M1 ag: agonists of human M1 muscarinic receptor. P11229. CHO-K1 hM1, Fluo-8 calcium fluorescence, agonist mode; 0% DMSO, 100% acetylcholine EC100. activation, % at 3 µM. actives 0.33% (n = 360,000). AID 588814;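 active = activation above the run's mean compound activation plus 3 SD, cut at about 16% in these data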;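 note: peak over basal fluorescence ratio within a 140 s kinetic read after compound addition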
CHRM1 antagonist: antagonists of human M1 muscarinic receptor; P11229; inhibition, % at 3 µM; CHO-K1 hM1, Fluo-8 calcium fluorescence, ACh EC80 antagonist; actives 1.3% (n = 360,000);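 active = percent inhibition above its own plate's cutoff, namely the mean of that plate's compound wells plus 3 SD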;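 note: peak over basal fluorescence ratio during 140 s after agonist addition; 0% = ACh EC80 plus DMSO and 100% = DMSO alone without agonist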
An asterisk follows results filed as active; nt = not tested or not shown.

SMILES | CHRM1 PAM | CHO-K1 Ca ag | CHO-K1 Ca PAM | CHO-K1 Ca antag | M1 ag | CHRM1 antagonist
O=S(=O)(c1ccc2c(c1)OCCO2)N1CCC(n2nnc3cc(C(F)(F)F)ccc32)CC1 | -10 | 6 | 11 | 17 | 1 | 31*
CC(C)=CCN1CCN(Cc2cc(F)ccc2-n2nc(C)cc2C)CC1CCO (centres undefined) | -4 | 0 | 12 | -1 | -9 | -2
CCOC(=O)CCCCCC(=O)Nc1ccc2c(c1)C(=O)N([C@@H](C)CO)C[C@@H](C)[C@H](CN(C)S(=O)(=O)c1cccs1)OCCCC[C@H](C)O2 | 13 | 0 | 11 | -8 | -3 | 0
COc1cccc(NC(=O)Nc2nc(SC)ns2)c1 | 0 | 14 | -12 | 20 | 6 | 6
CC1CCN(C(C)C(=O)Nc2ccc(S(=O)(=O)N3CCCC3)cc2)CC1 (centres undefined) | -30 | 0 | -16 | 1 | -9 | 101*
COCCNC(=O)CSc1nc(N)c(NC(=O)c2ccccc2F)c(=O)[nH]1 | 17 | 0 | -15 | 24* | 3 | -4
COc1ccc(C2c3ccc4ccccc4c3Oc3ncn(Cc4ccco4)c(=N)c32)cc1OC (centres undefined) | -12 | 0 | -14 | 26* | -8 | 9
Cc1c(OCC(=O)NCCN2CCOCC2)ccc2c1oc(=O)c1ccccc12 | -5 | 17* | -17 | 1 | 3 | 7
O=C1C(=O)N(CCS(=O)(=O)c2ccccc2)c2ccc(Cl)cc21 | 3 | 1 | -4 | 0 | 17* | 3
O=C1OC=NC1=Cc1ccccc1 | 12 | 2 | 17 | -17 | 0 | -16
O=C(Cn1cc(COc2ccc(Br)cc2[N+](=O)[O-])nn1)c1ccc(O)cc1 | 0 | 2 | -9 | 25* | -4 | -5
CCOC(=O)c1ccc2c(c1)nc(C1CCN(S(=O)(=O)c3cccs3)CC1)n2CC | -23 | 15* | 3 | -6 | -5 | 15
CC1CCCN(S(=O)(=O)c2ccc(C(=O)Nc3nnc(C4CC4)o3)cc2)C1 (centres undefined) | 3 | 5 | -12 | 25* | -2 | 1
N#Cc1ccsc1NC(=O)CN(Cc1ccccc1)Cc1ccccc1 | 9 | 1 | 44* | -19 | -8 | -8
COc1ccc(NC(=O)CSc2ccccn2)cc1OC | 7 | 0 | 16 | -3 | 0 | -5
CC(C)Oc1ccc(C(=O)Nc2ccc(N3CCCC3)cc2)cc1 | -13 | -1 | -6 | 12 | -9 | 29*
Cc1ccc(NC(=O)CN2CCN(C(=O)c3ccco3)CC2)cc1 | 3 | 2 | 17 | -22 | -6 | -8
COc1ccc(/C=C/c2cc(C(=O)O)c3ccccc3n2)cc1 | 0 | 21* | 5 | 2 | 8 | 4
COc1ccc(CCNC(=O)c2cc3sc(Cl)cc3n2C)cc1OC | -1 | 0 | -2 | 24* | -6 | 3
COc1cccc(NC(=O)Nc2cc(C(=O)O)ccc2N2CC3CC(C2)c2cccc(=O)n2C3)c1 (centres undefined) | 3 | 4 | -4 | -12 | -1 | -2
CS(=O)(=O)c1ccccc1-c1nnc(NC(=O)c2ccc3ncsc3c2)o1 | 3 | 1 | 9 | 4 | -1 | -1
O=c1c2cc(F)ccc2sn1-c1ccccc1 | 1 | 19* | 10 | -9 | 10 | 5
O=C(Nc1nnc([C@H]2C[C@H](O)[C@@H](CO)O2)s1)c1cccc(Oc2ccccc2)c1 | 9 | 0 | -17 | 25* | 1 | 0
COc1ccc(CCN2CC(C(=O)NCCCc3ccncc3)CCC2=O)cc1 (centres undefined) | 16 | 0 | -7 | 25* | 8 | -1
COc1ccccc1C(=O)NCCNc1ccc([N+](=O)[O-])cc1Cl | -10 | 1 | -8 | 20 | -4 | 18
O=C(O)C1(c2ccccc2)CCN(S(=O)(=O)c2ccc(F)c(F)c2)CC1 | 2 | 0 | 5 | -11 | 0 | -2
CC[C@H](C)C(C(=O)N1CCN(C(=O)OC(C)(C)C)CC1)n1cc(C(CC(C)C)NC(=O)OC(C)(C)C)nn1 (some centres undefined) | 7 | 1 | 4 | 1 | -2 | 0
O=C(O)CC(CN1C(=O)c2ccccc2C1=O)c1ccccc1 (centres undefined) | 6 | 1 | 13 | -12 | -2 | -15

Bioassay records deposited in PubChem BioAssay by The Scripps Research Institute Molecular Screening Center.
